Measurements published in PubChem BioAssay (NCATS).
Inconclusive results are not listed. Activity calls are given as the source filed them. Calls come from the whole dose curve; as a rule, active = well fitted curve in the direction sought with a large enough effect; inconclusive = small, poorly fitted or top-dose-only effect, or another doubt; inactive = no such curve, though single readings can be large; an effect the other way counts as inactive or inconclusive.

Test: qHTS assay to identify small molecule inhibitors of chordoma cells - UCH-2 (AID 1259356)
Conditions: UCH-2 chordoma viability, CellTiter-Glo ATP luminescence, 48 h; series mostly up to 46.1 µM; activity change, negative = inhibition: at the top concentration
% is set by controls: 0 for no effect and ±100 for the full control effect.

Row | SMILES | activity change, negative = inhibition
1 | C[N+]1(C)CCCC(OC(=O)C(O)(c2ccccc2)c2ccccc2)C1 (configuration not stated) | 4.92% [at 20.6 µM] (inactive)
2 | CCCNC(C)(C)COC(=O)c1ccccc1 | 2.67% (inactive)
3 | CN1C(=O)CC(c2ccccc2)C1=O (configuration not stated) | 17.1% (inactive)
4 | CC(C)CCCC(C)CCCC(C)CCCCC(C)CCCC(C)CCCC(C)C (configuration not stated) | 14.3% (inactive)
5 | O=c1[nH]c(=O)n([C@H]2C[C@H](O)[C@@H](CO)O2)cc1I | 7.3% [at 20.6 µM] (inactive)
6 | CN[C@@H]1[C@@H](O)[C@@H](O[C@@H]2[C@H](O)[C@H](O[C@H]3OC(CN)=CC[C@H]3N)[C@@H](N)C[C@H]2N)OCC1(C)O (some centres not stated) | 4.73% (inactive)
7 | Nc1ccc(S(=O)(=O)c2ccc(N)cc2)cc1 | -2.15% (inactive)
8 | CCC(C)(CN(C)C)OC(=O)c1ccccc1 (configuration not stated) | 2.52% [at 20.6 µM] (inactive)
9 | C[C@@H]1O[C@@H](OC[C@H]2O[C@@H](Oc3c(-c4ccc(O)c(O)c4)oc4cc(O)cc(O)c4c3=O)[C@H](O)[C@@H](O)[C@@H]2O)[C@H](O)[C@H](O)[C@H]1O | 7.26% (inactive)
10 | COC(=O)N/N=C/c1c[n+]([O-])c2ccccc2[n+]1[O-] | -0.384% (inactive)
11 | CC(C)=CCC/C(C)=C/CO | 9.99% (inactive)

Test: P-glycoprotein substrates identified in KB-8-5-11 adenocarcinoma cell line, qHTS therapeutic library screen (AID 1346987); note: nearly all actives have a fitted effect of over 65% in size
Conditions: KB-8-5-11 (P-gp overexpressing) viability, CellTiter-Glo, 72 h; series mostly up to 44.5 µM; activity change, negative = cytotoxicity: at the top concentration
Procedure, shortened: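 P-gp-mediated resistance screen: KB-8-5-11 cells treated 72 h with compounds in dose-response. CellTiter-Glo viability.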

Row | SMILES | activity change, negative = cytotoxicity
12 | CC(=O)Oc1cccc(O)c1 | -3.78% (inactive)
13 | CO[C@@]1(NC(=O)C(C(=O)O)c2ccc(O)cc2)C(=O)N2C(C(=O)O)=C(CSc3nnnn3C)CO[C@@H]21 (some centres not stated) | -10.3% [at 17.3 µM] (inactive)
14 | COc1ccc2cc(CCC(C)=O)ccc2c1 | -31.2% [at 17.3 µM] (inactive)
15 | NC(=O)CCCCC1CCSS1 (configuration not stated) | 1.78% (inactive)
16 | NC(=O)CC[C@@H](N)C(=O)O | -4.17% (inactive)
17 | O=C(Cn1ccnc1[N+](=O)[O-])NCCO | 29.4% (inactive)
18 | O=c1[nH]cnc2nc[nH]c12 | -5.62% (inactive)
19 | CC(=O)NS(=O)(=O)c1ccc(N)cc1 | 8.3% (inactive)
20 | O=C(O)CNC(=O)c1ccccc1I | -11.9% (inactive)
21 | CC(N)CCCC(C)(C)O (configuration not stated) | 1.66% (inactive)
22 | CC1CCN(CCCC(=O)c2ccc(F)cc2)CC1 | -9.11% (inactive)
23 | CC(C)c1cc2c(cc1S(=O)(=O)O)[C@@]1(C)CCC[C@@](C)(C(=O)O)[C@@H]1CC2 | -2.19% (inactive)
24 | NNc1nnc(NN)c2ccccc12 | -2.03% (inactive)
25 | Cc1ccccc1N=Nc1ccc(N=Nc2c(O)ccc3ccccc23)c(C)c1 | -23.1% (inactive)
26 | CC(=O)Oc1cccc(C)c1 | 16.9% (inactive)
27 | CN1CCCN=C1COC(=O)C(O)(c1ccccc1)C1CCCCC1 (configuration not stated) | -7.63% (inactive)

Row | SMILES | activity change, negative = cytotoxicity
28 | COc1nccnc1NS(=O)(=O)c1ccc(N)cc1 | -0.925% (inactive)
29 | Cc1cccc(Nc2ccccc2C(=O)O)c1C | -0.299% (inactive)
30 | O=C(NCN1CCOCC1)c1cnccn1 | -1.46% (inactive)
31 | C[N+]1(C)CCCC(OC(=O)C(O)(c2ccccc2)c2ccccc2)C1 (configuration not stated) | 3.5% [at 17.3 µM] (inactive)
32 | CCCNC(C)(C)COC(=O)c1ccccc1 | 16.9% (inactive)
33 | CN1C(=O)CC(c2ccccc2)C1=O (configuration not stated) | -3.06% (inactive)
34 | CC(C)CCCC(C)CCCC(C)CCCCC(C)CCCC(C)CCCC(C)C (configuration not stated) | -6.84% (inactive)
35 | CN[C@@H]1[C@@H](O)[C@@H](O[C@@H]2[C@H](O)[C@H](O[C@H]3OC(CN)=CC[C@H]3N)[C@@H](N)C[C@H]2N)OCC1(C)O (some centres not stated) | 0.845% (inactive)
36 | Nc1ccc(S(=O)(=O)c2ccc(N)cc2)cc1 | -12.3% (inactive)
37 | NC(=O)N[C@@H](CCC(=O)O)C(=O)O | -11.9% (inactive)
38 | C[C@@H]1O[C@@H](OC[C@H]2O[C@@H](Oc3c(-c4ccc(O)c(O)c4)oc4cc(O)cc(O)c4c3=O)[C@H](O)[C@@H](O)[C@@H]2O)[C@H](O)[C@H](O)[C@H]1O | 29.3% (inactive)
39 | COC(=O)N/N=C/c1c[n+]([O-])c2ccccc2[n+]1[O-] | 4.57% (inactive)
40 | CCCCCCCCCCOc1cc2c(=O)c(C(=O)OCC)c[nH]c2cc1OCC | -3.18% (inactive)
41 | CC(C)=CCC/C(C)=C/CO | -7.73% (inactive)
42 | C=CCN1C[C@H](C(=O)N(CCCN(C)C)C(=O)NCC)C[C@@H]2c3cccc4[nH]cc(c34)C[C@H]21 | 9.28% (inactive)
